Compound activity: PubChem BioAssay, National Center for Advancing Translational Sciences (NCATS)
Compounds with a hit are over-represented: about 9.4% of the library has one in this group of screens.
SARS PLP yeast = qHTS of Yeast-based Assay for SARS-CoV PLP; S. cerevisiae expressing SARS-CoV PLpro, growth rescue; Potency, µM (highest dose often 32.9 µM), most hits filed as activators; 330,000 compounds, 0.19% hits; calls by dose curve; note: nearly all actives have a fitted effect of over 55% in size
Pf growth 48h = Primary qHTS for delayed death inhibitors of the malarial parasite plastid, 48 hour incubation; P. falciparum luciferase growth in erythrocytes, 48 h; Potency, µM (doses to about 28.7 µM), hits mostly inhibitors; 310,000 compounds, 5.9% hits; AID 504832, 2011
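Erythrocytes infected with P. falciparum carrying an integrated firefly luciferase reporter (2% hematocrit, 0.1% parasitemia final) were exposed to compounds in RPMI 1640 with 0.5% Albumax at 37 C, 5% CO2. Growth inhibition was scored as reduced luminescence.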
Pf growth 96h = Primary qHTS for delayed death inhibitors of the malarial parasite plastid, 96 hour incubation | P. falciparum luciferase reporter growth, 96 h | Potency, µM (series often up to 28.7 µM), actives largely listed as inhibitors | 320,000 compounds, 6.9% hits
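Compounds incubated with erythrocytes infected by luciferase-expressing P. falciparum (2% hematocrit, 0.05% parasitemia final) for 96 hours, 37 C in 5% CO2. Growth inhibition scored as decreased luciferase luminescence.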
AMA1 RON2 block = qHTS for Inhibitors of AMA1-RON; Towards Development of Antimalarial Drug Lead: Primary Screen; Plasmodium falciparum AMA1 (3D7) - RON2 peptide interaction; AlphaScreen AMA1-biotinylated RON2 peptide binding; Potency, µM (doses to about 58.2 µM), most hits filed as inhibitors; 360,000 compounds, 0.2% hits; note: nearly all actives have a fitted effect of over 45% in size
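AMA1 (3D7) with his tag at 25 nM final met compounds first, then biotinylated RON2 peptide at 25 nM; detection used donor plus acceptor beads, 10 µg/mL apiece, read by AlphaScreen after 30 min at room temperature.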
Numbers stand for hits. Unless noted, calls come from the whole dose curve; as a rule, active = well fitted curve in the direction sought with a large enough effect; inconclusive = small, poorly fitted or top-dose-only effect, or another doubt; inactive = no such curve, though single readings can be large; an effect the other way counts as inactive or inconclusive.

Screening CCCCCCC(=O)N1CCC(c2nc3c(nnn3Cc3ccccc3Cl)c(=O)[nH]2)CC1 returned SARS PLP yeast inactive, Pf growth 48h 13µM, Pf growth 96h inconclusive and AMA1 RON2 block inactive.
`Oc1ccccc1/C=N/Nc1nc2ccccc2o1` gave SARS PLP yeast inactive, Pf growth 48h 2.6µM, Pf growth 96h 2.1µM and AMA1 RON2 block inactive.
`Cc1ccc(Nc2nc3ccc(Cl)cc3n3cnnc23)cc1F` gave SARS PLP yeast inactive, Pf growth 48h 10µM, Pf growth 96h inconclusive and AMA1 RON2 block inactive.
For CC(=O)c1cc(Cl)ccc1OC(=O)c1ccco1 the results were SARS PLP yeast inactive, Pf growth 48h inactive and AMA1 RON2 block inactive.
For CCc1nn(CC(=O)NCCc2ccc(OC)cc2OC)c(=O)c2cc3occc3n12 the results were SARS PLP yeast inconclusive, Pf growth 48h inactive, Pf growth 96h inactive and AMA1 RON2 block inactive.
CCCCc1nnc(NC(=O)C(C)Sc2nc(N)cc(=O)[nH]2)s1 (configuration not stated) was read as SARS PLP yeast inactive, Pf growth 96h inactive and AMA1 RON2 block inactive.
S=C1NCN(Cc2ccco2)CN1CCc1ccccc1 was read as SARS PLP yeast inactive, Pf growth 48h inconclusive, Pf growth 96h 8.3µM and AMA1 RON2 block inactive.
Cc1oc(-c2cccs2)nc1CN1CCN(C(C)C)C(CCO)C1 (configuration not stated) was read as SARS PLP yeast inactive, Pf growth 48h inactive, Pf growth 96h 10µM and AMA1 RON2 block inactive.
Screening CCCNC(=O)c1ccc(CN2CCc3ccccc3C2)cc1 returned SARS PLP yeast inactive, Pf growth 48h 10.4µM, Pf growth 96h inactive and AMA1 RON2 block inactive.
For COc1ccc(N2CC(NC(=O)N3CCN(c4ccccc4)CC3)CC2=O)cc1 (configuration not stated) the results were SARS PLP yeast inactive, Pf growth 48h inactive, Pf growth 96h inactive and AMA1 RON2 block inactive.
CC(c1ccccc1)n1c(N2CCNCC2)nc2c1c(=O)[nH]c(=O)n2C (configuration not stated) was read as SARS PLP yeast inactive, Pf growth 48h 8.28µM, Pf growth 96h inactive and AMA1 RON2 block inactive.
Screening Cc1cc(SCC(=O)Nc2ccc(O)cc2)n2nc(C)c(-c3ccccc3)c2n1 returned SARS PLP yeast inactive, Pf growth 48h inactive, Pf growth 96h inactive and AMA1 RON2 block inactive.
Screening COc1ccccc1C(C)Nc1nc(-c2cccnc2)nc2ccccc12 (configuration not stated) returned SARS PLP yeast inactive, Pf growth 48h 13.1µM, Pf growth 96h inconclusive and AMA1 RON2 block inactive.
For COc1ccc2c3c(cccc13)C(=O)CC2 the results were SARS PLP yeast inactive, Pf growth 48h inactive, Pf growth 96h inactive and AMA1 RON2 block inactive.
`O=C(Nc1ccc(Cl)c(-c2nc3ccccc3[nH]2)c1)c1ccc2c(c1)OCO2` gave SARS PLP yeast inactive, Pf growth 48h inactive, Pf growth 96h inconclusive and AMA1 RON2 block inactive.
`CCc1ccc2c(c1)cc(CN(C(=S)Nc1ccc(Cl)cc1)C1CC1)c1nnnn12` gave SARS PLP yeast inactive, Pf growth 48h 2.9µM, Pf growth 96h inconclusive and AMA1 RON2 block inactive.
Screening COc1ccc(C)cc1N/C(N)=N/c1nc(C)cc(C)n1 returned SARS PLP yeast inactive, Pf growth 48h 12µM, Pf growth 96h inconclusive and AMA1 RON2 block inactive.
For CCOC(=O)CNC(=O)c1cc(OC)cc(OC)c1 the results were SARS PLP yeast inactive, Pf growth 48h inactive, Pf growth 96h 0.93µM and AMA1 RON2 block inactive.
Screening Cc1cc(C)c(-c2cc(C(F)(F)F)no2)c(=O)[nH]1 returned SARS PLP yeast inactive, Pf growth 48h inactive, Pf growth 96h 12µM and AMA1 RON2 block inactive.
For O=C(OCC(=O)N1CCOCC1)c1ccc(Cl)nc1 the results were SARS PLP yeast inactive, Pf growth 48h inactive, Pf growth 96h inactive and AMA1 RON2 block inactive.
CCc1cc2ccc(C)cc2nc1SCC(=O)NNC(=O)c1ccco1 was read as SARS PLP yeast inactive, Pf growth 48h inactive, Pf growth 96h 4.7µM and AMA1 RON2 block inactive.
For O=C(Nc1ccc(S(=O)(=O)N2CCOCC2)cc1)C1CCN(S(=O)(=O)c2ccc(F)cc2)CC1 the results were SARS PLP yeast inactive, Pf growth 48h inconclusive, Pf growth 96h inconclusive and AMA1 RON2 block inactive.
For O=C(c1ccc(Br)cc1)C(CN1CCOCC1)c1ccccc1 (configuration not stated) the results were SARS PLP yeast inactive, Pf growth 48h inactive, Pf growth 96h inconclusive and AMA1 RON2 block inactive.
N#Cc1ccccc1Cn1c(=O)n(CCC(=O)NCc2ccco2)c(=O)c2ccccc21 was read as SARS PLP yeast inconclusive, Pf growth 48h inactive, Pf growth 96h inconclusive and AMA1 RON2 block inactive.
For Cc1ccc(C2=CC(C)(c3ccc(C)cc3)Nc3nc(C(F)(F)F)nn32)cc1 (configuration not stated) the results were SARS PLP yeast inactive, Pf growth 48h inconclusive, Pf growth 96h inconclusive and AMA1 RON2 block inactive.
Cc1ccccc1OCCC(=O)Nc1ccc(S(=O)(=O)N(C)C2CCN(C)CC2)cc1 was read as SARS PLP yeast inactive, Pf growth 48h 2.9µM, Pf growth 96h 3.7µM and AMA1 RON2 block inactive.
`COC(=O)c1[nH]c2ccccc2c1NC(=O)C(C)N1CCN(C(=O)c2ccco2)CC1` (configuration not stated) gave SARS PLP yeast inactive, Pf growth 48h inconclusive, Pf growth 96h 10.4µM and AMA1 RON2 block inactive.
`COc1ccc(S(=O)(=O)N2CCC(C(=O)Nc3ccccc3N3CCCCC3)CC2)cc1OC` gave SARS PLP yeast inactive, Pf growth 48h inactive, Pf growth 96h 8.28µM and AMA1 RON2 block inactive.
Screening CCCCNC(=O)Nc1cc(C)on1 returned SARS PLP yeast inactive, Pf growth 96h inactive and AMA1 RON2 block inactive.
CC1(C)CC(NC(=O)C2CCC(=O)N(C3CC3)C2)CC(C)(C)C1 (configuration not stated) was read as SARS PLP yeast inactive, Pf growth 48h inactive, Pf growth 96h 8.3µM and AMA1 RON2 block inactive.
`CC(C)[C@H]1C(=O)N2CCC[C@H]2[C@]2(O)O[C@](NC(=O)[C@@H]3C=C4c5cccc6[nH]cc(c56)C[C@H]4N(C)C3)(C(C)C)C(=O)N12` gave SARS PLP yeast inactive, Pf growth 48h 5.86µM, Pf growth 96h 7.38µM and AMA1 RON2 block inactive.
